Source: the supplement of paper PMC12645437, “Orthogonal IMiD-Degron Pairs Induce Selective Protein Degradation in Cells” (ACS Chemical Biology, 2025)
In all, about 8,300 sequences were measured (“log2 fold change of degron read counts, EGFP-low vs EGFP+ sorted cells (limma voom), compound-induced degradation”: median about -1.1, highest 2% from about 3.2 on). Many of the other results were omitted from the sample, so the highest values are more common in it than they were.

Molecular target: T1, CRBN, Q96SW2
T1 chain: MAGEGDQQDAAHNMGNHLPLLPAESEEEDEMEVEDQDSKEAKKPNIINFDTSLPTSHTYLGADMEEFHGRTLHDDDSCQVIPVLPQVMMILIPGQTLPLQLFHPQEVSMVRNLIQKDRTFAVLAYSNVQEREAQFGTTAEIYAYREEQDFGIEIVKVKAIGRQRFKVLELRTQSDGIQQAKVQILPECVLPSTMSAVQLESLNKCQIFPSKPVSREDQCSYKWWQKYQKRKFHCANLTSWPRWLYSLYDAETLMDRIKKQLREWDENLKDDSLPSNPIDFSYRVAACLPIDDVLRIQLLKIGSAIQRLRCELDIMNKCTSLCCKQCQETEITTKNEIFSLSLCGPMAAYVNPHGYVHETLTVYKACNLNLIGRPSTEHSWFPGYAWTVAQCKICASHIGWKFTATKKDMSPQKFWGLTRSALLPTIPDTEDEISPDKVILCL
Assay: log2 fold change of degron read counts, EGFP-low vs EGFP+ sorted cells (limma voom), compound-induced degradation; higher = more compound-induced degradation of the degron-EGFP fusion; degrons are variants of IKZF1/3 zinc finger 2; compound dose not given here
Conditions: Jurkat, 18 h

[1] = compound: compound 19 (5-tert-butyl-thalidomide)
[2] = compound: compound 22 (5-morpholino-thalidomide)
[3] = compound: compound 33 (diphenyl IMiD analogue)
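Also: pooled lentiviral library of zinc finger degron-EGFP fusions in mCherry-positive Jurkat cells, FACS-sorted after compound exposure, with degron abundance counted by next-generation sequencing.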

B1: 46L_47N_49N_50Q_52G_53F_54H_55C_67L_, Q9UKT9 (peptide)
chain: LNCNQCGFHCTQKGNLLRHIKL
[1]
  log2 fold change of degron read counts: -1.47
[2]
  log2 fold change of degron read counts: -2.01
[3]
  log2 fold change of degron read counts: -1.68
compound: thalidomide
  log2 fold change of degron read counts: -1.54

B2: 46F_47G_49E_50I_52G_53R_54Q_55F_67L_, Q9UKT9 (peptide)
chain: FGCEICGRQFTQKGNLLRHIKL
[1]
  log2 fold change of degron read counts: -0.21
[2]
  log2 fold change of degron read counts: -0.999
[3]
  log2 fold change of degron read counts: -1.15
compound: thalidomide
  log2 fold change of degron read counts: -1.42

B3: 46F_47S_49P_50I_52G_53R_54C_55F_67L_, Q9UKT9 (peptide)
chain: FSCPICGRCFTQKGNLLRHIKL
[1]
  log2 fold change of degron read counts: -0.773
[2]
  log2 fold change of degron read counts: -1.2
[3]
  log2 fold change of degron read counts: 0.835
compound: thalidomide
  log2 fold change of degron read counts: -0.39

B4: 46F_47Y_49D_50Q_52G_53A_54F_55F_67L_, Q9UKT9 (peptide)
chain: FYCDQCGAFFTQKGNLLRHIKL
[1]
  log2 fold change of degron read counts: -0.965
[2]
  log2 fold change of degron read counts: -1.17
[3]
  log2 fold change of degron read counts: -1.35
compound: thalidomide
  log2 fold change of degron read counts: -2.48

B5: 46F_47L_49E_50I_52G_53R_54I_55F_67L_, Q9UKT9 (peptide)
chain: FLCEICGRIFTQKGNLLRHIKL
[1]
  log2 fold change of degron read counts: -1.35
[2]
  log2 fold change of degron read counts: -1.7
[3]
  log2 fold change of degron read counts: -0.45
compound: thalidomide
  log2 fold change of degron read counts: -0.0614

B6: 46F_47R_49N_50Q_52G_53A_54V_55F_67L_, Q9UKT9 (peptide)
chain: FRCNQCGAVFTQKGNLLRHIKL
[1]
  log2 fold change of degron read counts: -2.12
[2]
  log2 fold change of degron read counts: -2.1
[3]
  log2 fold change of degron read counts: -1.19
compound: thalidomide
  log2 fold change of degron read counts: -1.75

B7: 46F_47L_49E_50I_52G_53R_54N_55F_67L_, Q9UKT9 (peptide)
chain: FLCEICGRNFTQKGNLLRHIKL
[1]
  log2 fold change of degron read counts: -2.29
[2]
  log2 fold change of degron read counts: -2.99
[3]
  log2 fold change of degron read counts: -1.84
compound: thalidomide
  log2 fold change of degron read counts: -0.409

B8: 46F_47V_49N_50V_52G_53A_54H_55F_67L_, Q9UKT9 (peptide)
chain: FVCNVCGAHFTQKGNLLRHIKL
[1]
  log2 fold change of degron read counts: -1.72
[2]
  log2 fold change of degron read counts: -0.867
[3]
  log2 fold change of degron read counts: 0.0144
compound: thalidomide
  log2 fold change of degron read counts: -0.327

B9: 46F_47A_49P_50Q_52G_53A_54K_55F_67L_, Q9UKT9 (peptide)
chain: FACPQCGAKFTQKGNLLRHIKL
[1]
  log2 fold change of degron read counts: 1.62
[2]
  log2 fold change of degron read counts: -1.34
[3]
  log2 fold change of degron read counts: -2.13
compound: thalidomide
  log2 fold change of degron read counts: -1.03

B10: 46F_47E_49P_50I_52G_53H_54A_55F_67L_, Q9UKT9 (peptide)
chain: FECPICGHAFTQKGNLLRHIKL
[1]
  log2 fold change of degron read counts: -2.37
[2]
  log2 fold change of degron read counts: -2.63
[3]
  log2 fold change of degron read counts: -1.62
compound: thalidomide
  log2 fold change of degron read counts: -1.53

B11: 46F_47S_49N_50I_52G_53A_54G_55F_67L_, Q9UKT9 (peptide)
chain: FSCNICGAGFTQKGNLLRHIKL
[1]
  log2 fold change of degron read counts: 1.15
[2]
  log2 fold change of degron read counts: 0.769
[3]
  log2 fold change of degron read counts: 0.918
compound: thalidomide
  log2 fold change of degron read counts: 0.088

B12: 46F_47W_49E_50I_52G_53A_54T_55F_67L_, Q9UKT9 (peptide)
chain: FWCEICGATFTQKGNLLRHIKL
[1]
  log2 fold change of degron read counts: 3.05
[2]
  log2 fold change of degron read counts: 3.73
[3]
  log2 fold change of degron read counts: 1.97
compound: thalidomide
  log2 fold change of degron read counts: 0.793

B13: 46F_47V_49E_50I_52G_53A_54T_55F_67L_, Q9UKT9 (peptide)
chain: FVCEICGATFTQKGNLLRHIKL
[1]
  log2 fold change of degron read counts: 0.63
[2]
  log2 fold change of degron read counts: 1.64
[3]
  log2 fold change of degron read counts: 1.82
compound: thalidomide
  log2 fold change of degron read counts: 2.54

B14: 46F_47G_49E_50I_52G_53A_54T_55F_67L_, Q9UKT9 (peptide)
chain: FGCEICGATFTQKGNLLRHIKL
[1]
  log2 fold change of degron read counts: 3.22
[2]
  log2 fold change of degron read counts: 2.59
[3]
  log2 fold change of degron read counts: 1.76
compound: thalidomide
  log2 fold change of degron read counts: 1.11

B15: 46F_47F_49E_50I_52G_53H_54I_55F_67L_, Q9UKT9 (peptide)
chain: FFCEICGHIFTQKGNLLRHIKL
[1]
  log2 fold change of degron read counts: -0.448
[2]
  log2 fold change of degron read counts: -0.503
[3]
  log2 fold change of degron read counts: -0.957
compound: thalidomide
  log2 fold change of degron read counts: -1.04

B16: 46L_47S_49E_50I_52G_53F_54S_55C_67L_, Q9UKT9 (peptide)
chain: LSCEICGFSCTQKGNLLRHIKL
[1]
  log2 fold change of degron read counts: 2.75
[2]
  log2 fold change of degron read counts: 2.53
[3]
  log2 fold change of degron read counts: 1.7
compound: thalidomide
  log2 fold change of degron read counts: 1.8

B17: 46L_47Q_49E_50I_52G_53F_54S_55C_67L_, Q9UKT9 (peptide)
chain: LQCEICGFSCTQKGNLLRHIKL
[1]
  log2 fold change of degron read counts: 2.41
[2]
  log2 fold change of degron read counts: 1.96
[3]
  log2 fold change of degron read counts: 1.77
compound: thalidomide
  log2 fold change of degron read counts: 3.58

B18: 46L_47R_49E_50I_52G_53F_54S_55C_67L_, Q9UKT9 (peptide)
chain: LRCEICGFSCTQKGNLLRHIKL
[1]
  log2 fold change of degron read counts: 2.23
[2]
  log2 fold change of degron read counts: 1.56
[3]
  log2 fold change of degron read counts: 2.62
compound: thalidomide
  log2 fold change of degron read counts: 2.99

B19: 46L_47L_49E_50I_52G_53F_54S_55C_67L_, Q9UKT9 (peptide)
chain: LLCEICGFSCTQKGNLLRHIKL
[1]
  log2 fold change of degron read counts: 1.68
[2]
  log2 fold change of degron read counts: -0.0296
[3]
  log2 fold change of degron read counts: 1.49
compound: thalidomide
  log2 fold change of degron read counts: 2.43

B20: 46L_47H_49E_50I_52G_53F_54S_55C_67L_, Q9UKT9 (peptide)
chain: LHCEICGFSCTQKGNLLRHIKL
[1]
  log2 fold change of degron read counts: 3.19
[2]
  log2 fold change of degron read counts: 3.16
[3]
  log2 fold change of degron read counts: 2.27
compound: thalidomide
  log2 fold change of degron read counts: 2.44

B21: 46L_47N_49E_50I_52G_53F_54S_55C_67L_, Q9UKT9 (peptide)
chain: LNCEICGFSCTQKGNLLRHIKL
[1]
  log2 fold change of degron read counts: 1.58
[2]
  log2 fold change of degron read counts: -0.0234
[3]
  log2 fold change of degron read counts: -0.0305
compound: thalidomide
  log2 fold change of degron read counts: 0.742

B22: 46L_47D_49E_50I_52G_53F_54S_55C_67L_, Q9UKT9 (peptide)
chain: LDCEICGFSCTQKGNLLRHIKL
[1]
  log2 fold change of degron read counts: 0.356
[2]
  log2 fold change of degron read counts: -1.04
[3]
  log2 fold change of degron read counts: -1.04
compound: thalidomide
  log2 fold change of degron read counts: -0.00753

B23: 46L_47V_49E_50I_52G_53F_54S_55C_67L_, Q9UKT9 (peptide)
chain: LVCEICGFSCTQKGNLLRHIKL
[1]
  log2 fold change of degron read counts: 2.39
[2]
  log2 fold change of degron read counts: 3.11
[3]
  log2 fold change of degron read counts: 2.52
compound: thalidomide
  log2 fold change of degron read counts: 3.33

B24: 46L_47G_49E_50I_52G_53F_54S_55C_67L_, Q9UKT9 (peptide)
chain: LGCEICGFSCTQKGNLLRHIKL
[1]
  log2 fold change of degron read counts: 1.24
[2]
  log2 fold change of degron read counts: 0.532
[3]
  log2 fold change of degron read counts: -0.284
compound: thalidomide
  log2 fold change of degron read counts: -0.251

B25: 46L_47A_49E_50I_52G_53F_54S_55C_67L_, Q9UKT9 (peptide)
chain: LACEICGFSCTQKGNLLRHIKL
[1]
  log2 fold change of degron read counts: 3.41
[2]
  log2 fold change of degron read counts: 2.96
[3]
  log2 fold change of degron read counts: 0.73
compound: thalidomide
  log2 fold change of degron read counts: 1.55

B26: 46L_47E_49E_50I_52G_53F_54S_55C_67L_, Q9UKT9 (peptide)
chain: LECEICGFSCTQKGNLLRHIKL
[1]
  log2 fold change of degron read counts: 0.457
[2]
  log2 fold change of degron read counts: -1.92
[3]
  log2 fold change of degron read counts: 1.25
compound: thalidomide
  log2 fold change of degron read counts: 2.46

B27: 46L_47W_49E_50I_52G_53F_54S_55C_67L_, Q9UKT9 (peptide)
chain: LWCEICGFSCTQKGNLLRHIKL
[1]
  log2 fold change of degron read counts: 3.66
[2]
  log2 fold change of degron read counts: 3.79
[3]
  log2 fold change of degron read counts: 3.08
compound: thalidomide
  log2 fold change of degron read counts: 1.89

B28: 46F_47L_49D_50I_52G_53A_54C_55F_67L_, Q9UKT9 (peptide)
chain: FLCDICGACFTQKGNLLRHIKL
[1]
  log2 fold change of degron read counts: -0.48
[2]
  log2 fold change of degron read counts: -1.68
[3]
  log2 fold change of degron read counts: 0.21
compound: thalidomide
  log2 fold change of degron read counts: -0.568
